In paper PMC5540273 (PLoS ONE, 2017):

What follows are molecules tested on TGFBR2. Details: concentration: 1 μM, replicates: in singlicate; n = 1.
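Further: KINOMEscan kinase panel screen.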

**Q.** Which “%Inh” value does the source give for O=C(Nc1n[nH]c2cc(-c3ccsc3)ccc12)C1CC1 [SB-732932] here?
**A.** 0%

**Q.** How did the “%Inh” value turn out when CC[C@@H]1CO[C@H](C(=O)Nc2ccccc2)CN1c1cc(-c2ccc3c(N)n[nH]c3c2)nc(NC)n1 [GSK2376236] was run?
**A.** 0%

**Q.** With CNc1cc(-c2ccc3c(N)n[nH]c3c2)nc(N)n1 [GSK2224810] as the molecule, how does the “%Inh” value read?
**A.** 47%

**Q.** With COC(=O)C(NC(=O)NC1CCN(c2ccnc(Nc3ccc(F)cc3)n2)C1)c1ccccc1 (stereo not drawn) [GSK1379712] as the molecule, how does the “%Inh” value read?
**A.** 0%

**Q.** For Cc1ccccc1Cn1ccn2c(=O)cc(N3CCOCC3)nc12 [GSK2269905], which “%Inh” value is on record?
**A.** 0%

**Q.** With Fc1ccc(-c2nn3cccc(F)c3c2-c2ccncc2)cc1 [GW475620] as the molecule, how does the “%Inh” value read?
**A.** 11%

**Q.** With COc1ccc(Nc2nccc(-c3ccc(NC(=O)c4cc5cc(F)ccc5[nH]4)cc3)n2)cc1 [GSK1229496] as the molecule, how does the “%Inh” value read?
**A.** 0%

**Q.** How did the “%Inh” value turn out when COc1ccc(Nc2nccc(N3CCC(NC(=O)c4cc5ccccc5s4)C3)n2)cc1 (stereo not drawn) [GSK1379738] was run?
**A.** 0%

**Q.** For COc1ccc(-c2coc3ccc(-c4nnc(C)o4)cc23)cc1, which “%Inh” value is on record?
**A.** 43%

**Q.** How did the “%Inh” value turn out when CNCc1ccc2nc(NC(=O)c3ccc(C(C)(C)C)cc3)cn2c1 was run?
**A.** 2%

**Q.** For CS(=O)(=O)CCNCc1nc(-c2ccc3ncnc(Nc4ccc(OCc5ccccc5)c(Cl)c4)c3c2)cs1.Cl [GW582764], which “%Inh” value is on record?
**A.** 0%

**Q.** For Cl.Cl.Cl.N#Cc1ccc(CCNc2nccc(-c3cccc(CN4CCNCC4)c3)n2)cc1 [GSK2137462], which “%Inh” value is on record?
**A.** 0%

**Q.** Cc1c(Cn2c3ccccc3n3c(=O)cc(N4CCOCC4)nc23)cccc1C(F)(F)F [GSK2306394] was tested. Which “%Inh” value did it give?
**A.** 10%

**Q.** For CC(C)c1ccc(O)cc1Nc1ccnc2ccc(C(F)(F)F)cc12 [GW482059], which “%Inh” value is on record?
**A.** 15%

**Q.** O=C(Nc1n[nH]c2nc(-c3cccs3)c(Br)cc12)C1CC1 [SB-735297] was tested. Which “%Inh” value did it give?
**A.** 0%

**Q.** Which “%Inh” value does the source give for Cc1cnc(N)c(/C=C/c2cncc(C(=O)NCCc3ccc(Cl)cc3Cl)c2)c1.Cl [GSK190937] here?
**A.** 0%

**Q.** For c1ccc(-c2ccnc3[nH]ccc23)cc1 [SB-693578], which “%Inh” value is on record?
**A.** 10%

**Q.** How did the “%Inh” value turn out when O=C(Nc1n[nH]c2nc(-c3ccco3)c(Br)cc12)C1CCN(Cc2ccccc2)C1.O=C(O)[C@H](O)[C@@H](O)C(=O)O (stereo not drawn) [SB-742034] was run?
**A.** 21%

**Q.** CCCCc1nn2ncccc2c1-c1ccnc(NC2CC2)n1 [GW684374] was tested. Which “%Inh” value did it give?
**A.** 7%

**Q.** CC(=O)c1cccc(NC(=O)NC2CCN(c3ccnc(Nc4ccc(F)cc4)n3)C2)c1 (stereo not drawn) [GSK1379710] was tested. Which “%Inh” value did it give?
**A.** 0%

**Q.** With COc1ccc(Nc2nccc(N3CCC(NC(=O)C(C)c4ccc(Cl)cc4)C3)n2)cc1 (stereo not drawn) [GSK1379735] as the molecule, how does the “%Inh” value read?
**A.** 0%

**Q.** With CS(=O)(=O)CCNCc1nc(-c2ccc3ncnc(Nc4ccc5c(cnn5Cc5ccccc5)c4)c3c2)cs1.Cl.Cl [GW569716] as the molecule, how does the “%Inh” value read?
**A.** 0%

**Q.** Cc1ccc(-c2nc(Nc3ccncc3)c3ccccc3n2)s1 [GSK189015] was tested. Which “%Inh” value did it give?
**A.** 21%

**Q.** For Cc1cccc2c(-c3ccncn3)c(-c3ccc(F)cc3)nn12 [GW515532], which “%Inh” value is on record?
**A.** 23%

**Q.** Cc1ccc(NC(=O)Nc2ccc(Cl)c(C(F)(F)F)c2)cc1-c1ccc(C(=O)Nc2ccncc2)cc1 [GSK1398470] was tested. Which “%Inh” value did it give?
**A.** 7%

**Q.** COc1ccc(Nc2nccc(NCCNC(=O)Nc3cc(C)ccc3C)n2)cc1 [GSK1379899] was tested. Which “%Inh” value did it give?
**A.** 0%

**Q.** COc1cccc(NC(=O)Nc2ccc(C)c(-c3ccc(C(=O)Nc4ccncc4)cc3)c2)c1 [GSK1398474] was tested. Which “%Inh” value did it give?
**A.** 0%

**Q.** COc1cccc(CNC(=O)NC2CCN(c3ccnc(Nc4ccc(F)cc4)n3)C2)c1 (stereo not drawn) [GSK1379723] was tested. Which “%Inh” value did it give?
**A.** 0%

**Q.** How did the “%Inh” value turn out when CC(=O)c1c(C)c2cnc(Nc3ccn(C)n3)nc2n(C2CCCC2)c1=O was run?
**A.** 0%

**Q.** With O=C1NC(=O)C(c2ccc(Cl)cc2)=C1Nc1ccc(O)cc1 [SB-340867] as the molecule, how does the “%Inh” value read?
**A.** 0%

**Q.** How did the “%Inh” value turn out when COc1ccc(CSc2nnc(-c3ccc4c(c3)CCO4)o2)cc1 was run?
**A.** 0%

**Q.** COc1nccc(-c2c(-c3ccc(F)cc3)ncn2CCCN2CCOCC2)n1 [SB-282852] was tested. Which “%Inh” value did it give?
**A.** 0%

**Q.** For COC(=O)C(Cc1ccccc1)NC(=O)NC1CCN(c2ccnc(Nc3ccc(F)cc3)n2)C1 (stereo not drawn) [GSK1379714], which “%Inh” value is on record?
**A.** 0%

**Q.** Which “%Inh” value does the source give for COc1cccc(C2=C(Nc3cc(Cl)c(O)c(Cl)c3)C(=O)NC2=O)c1 [SB-390767] here?
**A.** 30%

**Q.** Which “%Inh” value does the source give for Cc1ccc(NC(=O)Nc2ccc(Cl)cc2)cc1-c1ccc(C(=O)Nc2ccncc2)cc1 [GSK1398472] here?
**A.** 0%

**Q.** With CCn1c(-c2ccccc2)nc2cnccc21 [SB-733416] as the molecule, how does the “%Inh” value read?
**A.** 8%
